{"source": "the antibiotic and cytotoxicity screens of Wong et al. (2023)", "note": "The campaign covered roughly 39,000 compounds. About 1,500 (3.8%) were called active. The sample as a whole holds a higher share of actives than the screen did.", "data": [{"test_system": "HSkMC (human skeletal muscle cells)", "assay": "cytotoxicity call (relative viability < 0.9)", "details": "10 µM", "values": [{"smiles": "C[C@H]1CN([C@@H](C)CO)C(=O)c2ccccc2-c2ccccc2CO[C@@H]1CN(C)Cc1cccc(C(F)(F)F)c1", "cytotoxicity call": "inactive"}, {"smiles": "Cc1noc(C)c1NC(=O)Nc1ccc2c(c1)C(=O)N([C@H](C)CO)C[C@H](C)[C@@H](CN(C)Cc1ccc(Oc3ccccc3)cc1)O2", "cytotoxicity call": "inactive"}, {"smiles": "C[C@@H]1CCCCO[C@H](CN(C)C(=O)Nc2ccc(C(F)(F)F)cc2)[C@H](C)CN([C@@H](C)CO)C(=O)c2cc(NS(=O)(=O)c3ccc(Cl)cc3)ccc2O1", "cytotoxicity call": "inactive"}, {"smiles": "C[C@@H]1CN([C@@H](C)CO)C(=O)c2cccc(NS(C)(=O)=O)c2O[C@@H]1CN(C)S(C)(=O)=O", "cytotoxicity call": "inactive"}, {"smiles": "O=C(C[C@@H]1CC[C@@H]2[C@H](COC[C@H](O)CN2C(=O)Nc2ccc(F)cc2)O1)NCCCN1CCOCC1", "cytotoxicity call": "inactive"}, {"smiles": "C[C@H]1CCCCO[C@@H](CN(C)C(=O)NC2CCCCC2)[C@@H](C)CN([C@@H](C)CO)C(=O)c2cc(NC(=O)Nc3ccc(F)cc3)ccc2O1", "cytotoxicity call": "inactive"}, {"smiles": "Cc1ccc(S(=O)(=O)N(C)C[C@H]2Oc3ccc(NS(=O)(=O)c4cccs4)cc3CC(=O)N([C@@H](C)CO)C[C@@H]2C)cc1", "cytotoxicity call": "inactive"}, {"smiles": "C[C@@H]1CN([C@@H](C)CO)C(=O)c2cccc(NS(=O)(=O)c3ccc(Cl)cc3)c2O[C@H]1CN(C)C(=O)Nc1ccc(C(F)(F)F)cc1", "cytotoxicity call": "inactive"}, {"smiles": "CO[C@H]1O[C@H](CO)[C@@H](OC(=O)Nc2ccccc2-c2ccccc2)[C@H](OC(=O)Nc2ccccc2-c2ccccc2)[C@@H]1OC(=O)Nc1ccccc1-c1ccccc1", "cytotoxicity call": "inactive"}, {"smiles": "COc1ccc(NC(=O)N(C)C[C@@H]2Oc3ncc(C#C[C@H](C)O)cc3C(=O)N([C@H](C)CO)C[C@@H]2C)cc1", "cytotoxicity call": "inactive"}, {"smiles": "CCN(CC)CCCCNc1ncc2cc(-c3c(Cl)cccc3Cl)c(NC(=O)NC(C)(C)C)nc2n1", "cytotoxicity call": "inactive"}, {"smiles": "COc1ccc2c3c([nH]c2c1)[C@H](CO)N(C[C@]13CCN(CC1)C(=O)Nc1ccccc1)C(=O)Nc1ccc(cc1)F", "cytotoxicity call": "inactive"}, {"smiles": "CCS(=O)(=O)Nc1ccc2c(c1)/C(=C(/Nc1ccc(CN3CCCCC3)cc1)c1ccccc1)C(=O)N2", "cytotoxicity call": "active"}, {"smiles": "C[C@H](CO)N1C[C@H](C)[C@H](CN(C)Cc2ccc3c(c2)OCO3)Oc2c(NC(=O)Nc3ccc(C(F)(F)F)cc3)cccc2C1=O", "cytotoxicity call": "inactive"}, {"smiles": "C[C@@H]1CN([C@H](C)CO)C(=O)Cc2cc(NC(=O)Nc3ccccc3)ccc2O[C@@H]1CN(C)Cc1ccc(-c2ccccc2)cc1", "cytotoxicity call": "active"}, {"smiles": "CNC(=O)C[C@@H]1CC[C@@H]2[C@H](COC[C@H](O)CN2C(=O)c2ccccn2)O1", "cytotoxicity call": "inactive"}, {"smiles": "Cc1noc(C)c1NC(=O)N(C)C[C@H]1OCCCC[C@H](C)Oc2ccc(NS(=O)(=O)c3ccc(F)cc3)cc2C(=O)N([C@@H](C)CO)C[C@H]1C", "cytotoxicity call": "inactive"}, {"smiles": "C[C@@H]1CN([C@H](C)CO)C(=O)c2cc(NC(=O)Cc3ccccc3)ccc2O[C@@H]1CN(C)Cc1ccc(Oc2ccccc2)cc1", "cytotoxicity call": "inactive"}, {"smiles": "C[C@@H]1CN([C@H](C)CO)C(=O)CCCn2cc(nn2)CO[C@@H]1CN(C)S(=O)(=O)c1ccc2ccccc2c1", "cytotoxicity call": "inactive"}, {"smiles": "CC(C)(C)S(=O)N1Cc2cc(C(=O)N[C@@H]3CCN(Cc4ccccc4)C3)nc(-c3cccc(C#CCC4CCCC4)c3)c2[C@H]1CCO", "note": "(stereo not given in full)", "cytotoxicity call": "active"}, {"smiles": "CCOCCOCCOc1oc(C(=O)NC2CCCCC2)c(-c2ccc(Cl)cc2)c1S(=O)(=O)c1ccc(Cl)cc1", "cytotoxicity call": "inactive"}, {"smiles": "C[C@H](CO)N1C[C@H](C)[C@@H](CN(C)Cc2ccc(C(F)(F)F)cc2)Oc2c(NS(=O)(=O)c3ccc(Cl)cc3)cccc2C1=O", "cytotoxicity call": "inactive"}, {"smiles": "C[C@H]1O[C@@H](O[C@H]2[C@@H](O)[C@@H](O)[C@@H](O[C@H]3CC[C@]4(C)[C@H]5CC=C6[C@H]7CC(C)(C)[C@H]8C[C@]7(C(=O)O8)[C@@H](O)C[C@]6(C)[C@@]5(C)CC[C@H]4C3(C)C)O[C@@H]2CO)[C@@H](O)[C@@H](O[C@H]2OC[C@@H](O)[C@@H](O)[C@@H]2O)[C@@H]1O", "cytotoxicity call": "inactive"}, {"smiles": "C[C@@H]1CCCCO[C@H](CN(C)Cc2ccc(C(=O)O)cc2)[C@H](C)CN([C@H](C)CO)C(=O)c2cc(NC(=O)Nc3cccc4ccccc34)ccc2O1", "cytotoxicity call": "inactive"}, {"smiles": "COCCC(=O)NS(=O)(=O)c1ccccc1", "cytotoxicity call": "inactive"}, {"smiles": "C[C@@H]1CCCCO[C@@H](CN(C)Cc2ccc(Cl)c(Cl)c2)[C@H](C)CN([C@H](C)CO)C(=O)c2cc(NS(=O)(=O)c3ccc(F)cc3)ccc2O1", "cytotoxicity call": "active"}, {"smiles": "C[C@H](CO)N1C[C@H](C)[C@@H](CN(C)C(=O)Nc2ccc(F)cc2)Oc2c(NS(=O)(=O)c3cn(C)cn3)cccc2C1=O", "cytotoxicity call": "inactive"}, {"smiles": "C[C@@H]1CN([C@@H](C)CO)C(=O)c2cc(N(C)C)ccc2O[C@@H](C)CCCCO[C@@H]1CN(C)C(=O)CCCN(C)C", "cytotoxicity call": "inactive"}, {"smiles": "C[C@H](CO)N1C[C@H](C)[C@@H](CN(C)Cc2ccc(Cl)c(Cl)c2)Oc2ccc(NC(=O)Nc3ccc(F)cc3)cc2CC1=O", "cytotoxicity call": "active"}, {"smiles": "COc1ccc(NC(=O)Nc2ccc3c(c2)C(=O)N([C@@H](C)CO)C[C@H](C)[C@H](CN(C)CC2CCCCC2)OCCCC[C@H](C)O3)cc1", "cytotoxicity call": "inactive"}, {"smiles": "C[C@@H]1CN([C@@H](C)CO)C(=O)Cc2cc(NC(=O)Cc3cn(C)c4ccccc34)ccc2O[C@@H]1CN(C)Cc1ccc(Cl)c(Cl)c1", "cytotoxicity call": "inactive"}, {"smiles": "C[C@H]1CN([C@@H](C)CO)C(=O)c2cc(NC(=O)Cc3cn(C)c4ccccc34)ccc2O[C@@H]1CN(C)Cc1ccc(Oc2ccccc2)cc1", "cytotoxicity call": "active"}, {"smiles": "Cc1noc(C)c1NC(=O)N(C)C[C@@H]1Oc2ccc(NC(=O)NC(C)C)cc2CC(=O)N([C@H](C)CO)C[C@H]1C", "cytotoxicity call": "inactive"}, {"smiles": "COC(=O)C(Cc1ccccc1)NC(=O)C(N)CC(=O)O", "note": "(stereo not given)", "cytotoxicity call": "inactive"}, {"smiles": "C[C@H]1CN([C@@H](C)CO)C(=O)c2cccc(NC(=O)CCCCCC(=O)Nc3ccccc3N)c2O[C@@H]1CN(C)Cc1ccccc1", "cytotoxicity call": "active"}, {"smiles": "C[C@H](CO)N1C[C@H](C)[C@H](CN(C)C(=O)Nc2cccc3ccccc23)Oc2ncc(C#Cc3ccc(F)cc3)cc2C1=O", "cytotoxicity call": "inactive"}, {"smiles": "CCCCCCCCCC(=O)N[C@@H](Cc1c[nH]c2ccccc12)C(=O)N[C@H](CC(N)=O)C(=O)N[C@@H](CC(=O)O)C(=O)N[C@@H]1C(=O)NCC(=O)N[C@@H](CCCN)C(=O)N[C@@H](CC(=O)O)C(=O)N[C@H](C)C(=O)N[C@@H](CC(=O)O)C(=O)NCC(=O)N[C@H](CO)C(=O)N[C@@H]([C@H](C)CC(=O)O)C(=O)N[C@@H](CC(=O)c2ccccc2N)C(=O)O[C@@H]1C", "cytotoxicity call": "inactive"}, {"smiles": "C[C@@H]1CN([C@@H](C)CO)C(=O)Cc2cc(NC(=O)C3CC3)ccc2O[C@H]1CN(C)Cc1ccc2c(c1)OCO2", "cytotoxicity call": "inactive"}, {"smiles": "C[C@H]1CCCCO[C@@H](CN(C)C(=O)Nc2ccc(F)cc2)[C@@H](C)CN([C@@H](C)CO)C(=O)c2cc(NS(=O)(=O)c3cccs3)ccc2O1", "cytotoxicity call": "inactive"}, {"smiles": "C[C@@H]1CCCCO[C@H](CN(C)Cc2ccncc2)[C@@H](C)CN([C@@H](C)CO)C(=O)c2cc(NC(=O)Nc3ccccc3)ccc2O1", "cytotoxicity call": "inactive"}, {"smiles": "CCc1nccn1CC(=O)N[C@H]1C[C@@H](C(=O)OC)N(C)C1", "cytotoxicity call": "inactive"}, {"smiles": "C[C@@H]1CCCCO[C@@H](CN(C)Cc2ccc(Cl)c(Cl)c2)[C@@H](C)CN([C@H](C)CO)C(=O)c2cc(NC(=O)Nc3ccccc3)ccc2O1", "cytotoxicity call": "inactive"}, {"smiles": "C[C@@H]1CN([C@H](C)CO)C(=O)c2cc(NC(=O)Nc3cccc4ccccc34)ccc2O[C@H]1CN(C)Cc1ccccc1", "cytotoxicity call": "inactive"}, {"smiles": "C[C@H]1CN([C@@H](C)CO)C(=O)Cc2cc(NC(=O)Nc3cccc4ccccc34)ccc2O[C@@H]1CN(C)Cc1ccc(C(=O)O)cc1", "cytotoxicity call": "inactive"}, {"smiles": "C[C@H](CO)N1C[C@H](C)[C@@H](CN(C)S(C)(=O)=O)Oc2ccc(NC(=O)Nc3ccc(F)cc3)cc2CC1=O", "cytotoxicity call": "inactive"}, {"smiles": "C[C@@H]1CCCCO[C@H](CN(C)CC2CCCCC2)[C@@H](C)CN([C@H](C)CO)C(=O)c2cc(NC(=O)Nc3cccc4ccccc34)ccc2O1", "cytotoxicity call": "active"}, {"smiles": "COc1ccc(S(=O)(=O)N(C)C[C@@H]2OCCCC[C@H](C)Oc3ccc(NS(=O)(=O)c4ccc(Cl)cc4)cc3C(=O)N([C@H](C)CO)C[C@@H]2C)cc1", "cytotoxicity call": "inactive"}, {"smiles": "Cc1ccc(S(=O)(=O)N(C)C[C@H]2Oc3ccc(NC(=O)C4CC4)cc3C(=O)N([C@H](C)CO)C[C@@H]2C)cc1", "cytotoxicity call": "inactive"}, {"smiles": "Cc1noc(C)c1S(=O)(=O)Nc1ccc2c(c1)C(=O)N([C@@H](C)CO)C[C@H](C)[C@@H](CN(C)Cc1ccc(Cl)c(Cl)c1)OCCCC[C@H](C)O2", "cytotoxicity call": "inactive"}, {"smiles": "Cc1ccc(S(=O)(=O)Nc2ccc3c(c2)C(=O)N([C@@H](C)CO)C[C@H](C)[C@H](CN(C)Cc2ccccc2)OCCCC[C@@H](C)O3)cc1", "cytotoxicity call": "inactive"}, {"smiles": "C[C@@H]1CN([C@H](C)CO)C(=O)Cc2cc(NC(=O)Nc3ccc(C(F)(F)F)cc3)ccc2O[C@@H]1CN(C)Cc1ccc(C(F)(F)F)cc1", "cytotoxicity call": "active"}, {"smiles": "O=C(Nc1ccc(-c2nc3ccc(NC(=O)c4ccc(NC(=O)c5cccc6ccccc56)cc4)cc3[nH]2)cc1)c1ccc(NC(=O)c2cccc3ccccc23)cc1", "cytotoxicity call": "inactive"}, {"smiles": "C[C@@H]1CCCCO[C@H](CN(C)S(=O)(=O)c2cccs2)[C@H](C)CN([C@H](C)CO)C(=O)c2cc(NS(C)(=O)=O)ccc2O1", "cytotoxicity call": "inactive"}, {"smiles": "C[C@@H]1CCCCO[C@H](CN(C)Cc2ccc(C(=O)O)cc2)[C@@H](C)CN([C@@H](C)CO)C(=O)c2cc(NC(=O)Nc3cccc4ccccc34)ccc2O1", "cytotoxicity call": "inactive"}, {"smiles": "CO[C@H]1CN(C)C(=O)c2ccc(NC(=O)CC(F)(F)F)cc2OC[C@H](C)N(C(=O)C2CCOCC2)C[C@H]1C", "cytotoxicity call": "inactive"}, {"smiles": "CCC(=C(c1ccccc1)c1ccc(OCCN(C)C)cc1)c1ccccc1.O=C(O)CC(O)(CC(=O)O)C(=O)O", "cytotoxicity call": "inactive"}, {"smiles": "C[C@@H]1CN([C@@H](C)CO)C(=O)c2cc(NS(C)(=O)=O)ccc2O[C@@H]1CN(C)S(=O)(=O)c1ccc(Cl)cc1", "cytotoxicity call": "inactive"}, {"smiles": "C[C@H](CO)N1C[C@H](C)[C@@H](CN(C)Cc2ccccc2)OCCCC[C@H](C)Oc2ccc(NC(=O)Nc3cccc4ccccc34)cc2C1=O", "cytotoxicity call": "active"}, {"smiles": "C[C@@H]1CN([C@H](C)CO)C(=O)c2cccc(NC(=O)c3ccc(-c4nccs4)cc3)c2O[C@@H]1CN(C)Cc1ccc(Cl)c(Cl)c1", "cytotoxicity call": "inactive"}, {"smiles": "C[C@H](CO)N1C[C@H](C)[C@H](CN(C)C(=O)Nc2ccccc2)Oc2ncc(-c3cccc(C(F)(F)F)c3)cc2C1=O", "cytotoxicity call": "inactive"}, {"smiles": "C[C@@H]1CCCCO[C@H](CN(C)Cc2ccc(Cl)c(Cl)c2)[C@H](C)CN([C@@H](C)CO)C(=O)c2cc(NC(=O)Nc3ccc4c(c3)OCO4)ccc2O1", "cytotoxicity call": "active"}, {"smiles": "Cc1ccc(S(=O)(=O)Nc2ccc3c(c2)C(=O)N([C@H](C)CO)C[C@@H](C)[C@H](CN(C)S(=O)(=O)c2ccc(Cl)cc2)OCCCC[C@@H](C)O3)cc1", "cytotoxicity call": "inactive"}, {"smiles": "C[C@@H]1CN([C@@H](C)CO)C(=O)c2cc(NC(=O)Nc3cccc4ccccc34)ccc2O[C@@H](C)CCCCO[C@@H]1CN(C)Cc1ccc(C(=O)O)cc1", "cytotoxicity call": "inactive"}, {"smiles": "C[C@@H]1CN([C@H](C)CO)C(=O)Cc2cc(NS(=O)(=O)c3cn(C)cn3)ccc2O[C@@H]1CN(C)S(=O)(=O)c1ccc(F)cc1", "cytotoxicity call": "inactive"}, {"smiles": "C[C@H]1CN([C@@H](C)CO)C(=O)CCCn2nncc2CO[C@H]1CN(C)S(=O)(=O)c1cn(C)cn1", "cytotoxicity call": "inactive"}]}]}
